Experiment [1] in a line: Cytotoxicity counterscreen for NFkB agonists and antagonists (AID 624476).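 Also: cells exposed to compound for 48 hours; % is scaled to controls: 0 for no effect and ±100 for the full control effect.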 Conditions: NFkB reporter cell line viability counterscreen; series mostly up to 46.1 µM.
A short description of experiment [2]: qHTS Assay for Identification of Small Molecule Agonists for NFkB Signaling Pathway. (AID 624478).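 Also: compounds tested together with TNF alpha at its EC50 of 10 pM; 0% is about no effect.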 The settings on record: NFkB pathway reporter cell assay, agonist mode, cells co-stimulated with 10 pM TNF alpha; series mostly up to 46.1 µM. In a few lines: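 Cells carrying an NFkB response element-driven beta-lactamase gene are co-treated with compound and 10 pM TNF alpha for 5 h, and reporter activity is then read as 460 and 530 nm fluorescence.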

Experiment [3] can be described thus: qHTS Assay for Identification of Small Molecule Antagonists for NFkB Signaling Pathway. (AID 624479; calls by dose curve; also: % is scaled to controls: 0 for no effect and ±100 for the full control effect). Conditions: NFkB pathway reporter cell assay, antagonist mode; series mostly up to 38.3 µM. On the technique in general: In qHTS, concentration-response curves come from the screen itself.
The target in experiment [4] is Androgen receptor (Homo sapiens) (UniProt P10275). Put plainly: qHTS assay for small molecule antagonists of androgen receptor signaling (AID 588516; active = well fitted curve in the direction sought with a large enough effect in the signal ratio, with a control signal flat, not every such curve was filed as active; the % refers to the signal ratio; also: % is scaled to controls: 0 for no effect and ±100 for the full control effect). The settings on record: AR-UAS-bla HEK293, beta-lactamase ratio, antagonist mode, 16 h; series mostly up to 76.8 µM. The essentials: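 Antagonist-mode qHTS: inhibition of R1881 (10 nM)-driven beta-lactamase expression in GripTite HEK 293 cells is measured after 16 h; values are Hill-derived IC50s normalized between R1881 and DMSO wells.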
Androgen receptor (Homo sapiens), sequence (P10275 whole entry, looked up): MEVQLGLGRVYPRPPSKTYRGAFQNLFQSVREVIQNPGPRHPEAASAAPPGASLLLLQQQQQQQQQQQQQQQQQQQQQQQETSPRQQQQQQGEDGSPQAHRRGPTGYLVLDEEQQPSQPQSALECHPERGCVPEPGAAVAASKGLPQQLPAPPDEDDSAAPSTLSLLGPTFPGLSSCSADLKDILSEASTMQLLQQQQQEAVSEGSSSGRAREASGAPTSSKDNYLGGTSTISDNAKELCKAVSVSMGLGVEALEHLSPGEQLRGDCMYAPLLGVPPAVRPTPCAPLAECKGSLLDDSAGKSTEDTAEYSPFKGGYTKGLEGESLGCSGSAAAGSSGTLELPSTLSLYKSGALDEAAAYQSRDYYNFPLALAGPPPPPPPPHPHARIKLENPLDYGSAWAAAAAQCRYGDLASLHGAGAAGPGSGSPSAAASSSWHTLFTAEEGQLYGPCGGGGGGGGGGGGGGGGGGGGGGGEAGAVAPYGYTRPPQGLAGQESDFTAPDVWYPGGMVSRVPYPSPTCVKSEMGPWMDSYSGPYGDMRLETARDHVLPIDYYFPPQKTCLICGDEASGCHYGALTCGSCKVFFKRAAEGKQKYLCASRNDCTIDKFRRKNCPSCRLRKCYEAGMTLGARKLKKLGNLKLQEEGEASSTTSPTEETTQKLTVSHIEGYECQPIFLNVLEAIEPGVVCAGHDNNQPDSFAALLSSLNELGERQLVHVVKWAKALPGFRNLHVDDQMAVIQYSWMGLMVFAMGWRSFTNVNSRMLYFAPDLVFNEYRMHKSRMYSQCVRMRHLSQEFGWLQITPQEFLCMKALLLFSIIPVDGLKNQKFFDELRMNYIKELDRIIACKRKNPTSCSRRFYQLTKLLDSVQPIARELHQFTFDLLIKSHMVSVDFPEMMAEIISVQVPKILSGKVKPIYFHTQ

The nature of experiment [5]: qHTS profiling of the MIPE4 collection as inhibitors of Plasmodium falciparum (3D7) proliferation (AID 743344; call rule not given here;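 also: scaled between DMSO vehicle wells and 0.29 µM artemisinin as full inhibition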). Conditions: P. falciparum 3D7 in erythrocytes, SYBR Green DNA fluorescence, 72 h; at 28.5 µM (top of the series). In a few lines: (§1)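 Erythrocytes infected with P. falciparum (0.3% parasitemia, 2.5% hematocrit) incubated with compounds 72 h at 37 C, 5% CO2. Lysis with saponin/Triton buffer containing SYBR Green I, overnight at room temperature in the dark; DNA fluorescence (485/535 nm) normalised to 0.29 uM artemisinin and DMSO.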

Experiment [6] can be described thus: qHTS profiling of the MIPE4 collection as inhibitors of Plasmodium falciparum (DD2) proliferation (AID 743345; call rule not given here). The settings on record: P. falciparum Dd2 in erythrocytes, SYBR Green DNA, 72 h; at 28.5 µM (top of the series). The essentials: as §1
A short description of experiment [7]: qHTS profiling of the MIPE4 collection as inhibitors of Plasmodium falciparum (DD2) proliferation (Rep 2) (AID 743346; call rule not given here). Conditions: P. falciparum Dd2 in erythrocytes, SYBR Green DNA, 72 h; at 28.5 µM (top of the series). The essentials: as §1
A short description of experiment [8]: qHTS profiling of the MIPE4 collection as inhibitors of Plasmodium falciparum (HB3) proliferation (AID 743347; call rule not given here;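 also: plate controls were DMSO vehicle wells for no effect and artemisinin wells for full effect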). Conditions: P. falciparum HB3 in erythrocytes, SYBR Green DNA, 72 h; at 28.5 µM (top of the series). In a few lines: as §1
Experiment [9] in a line: S16 Schwann cell PMP22 intronic element beta-lactamase assay (AID 624044; calls by dose curve;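 also: 0% = DMSO and -100% = potassium clavulanate positive control; nearly all actives have a fitted effect of over 15% in size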). Conditions: S16 rat Schwann cells, PMP22 element beta-lactamase FRET, 24 h; series mostly up to 38.3 µM. The essentials: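 Rat S16 Schwann cells with beta-Lac driven by a PMP22 intronic element, compound-treated 24 h at 37 °C. LiveBLAzer FRET B/G read: 460 nm normalized to potassium clavulanate vs DMSO; 535 nm FRET as viability; concentration-effect curves classified.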

For a further experiment, the system named is CP215. Put plainly: qHTS profiling for inhibitors of Plasmodium falciparum proliferation (AID 504749).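 Also: 0% = DMSO vehicle and full inhibition = artemisinin control; nearly all actives have a fitted effect of over 60% in size.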 Conditions: P. falciparum in erythrocytes, SYBR Green DNA, 72 h; series mostly up to 28.7 µM. The essentials: (§2)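 P. falciparum-infected erythrocytes (0.3% parasitemia, 2.5% hematocrit final) were exposed to compounds for 72 h at 37 C in 5% CO2, then lysed with SYBR Green buffer overnight at room temperature; parasite DNA fluorescence was normalized to artemisinin and DMSO controls.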

For a further experiment, the system named is PC26. Described as above. Conditions: P. falciparum in erythrocytes, SYBR Green DNA, 72 h; series mostly up to 28.7 µM. In a few lines:
as §2

Experiment [10] in a line: Viability counterscreen for agonist of constitutive androstane receptor (CAR) against the NCATS DSHEA and TCM libraries (AID 1794838). Also: 0% is about no effect. Conditions: HepG2 cell viability counterscreen, CAR agonist assay, co-treated with 0.75 µM CAR antagonist; series mostly up to 40 µM. The essentials: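 In agonist mode, PK11195 is added at 0.75 uM final to HepG2-CYP2B6-hCAR cells dosed with test substances. Cultures incubate 24 h at 37C before a protease-based fluorogenic viability readout.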
(In general: Counterscreens check selectivity or assay interference.)

Experiment [11] in a line: HepG2 viability counterscreen (readout 2: ATP content) against the NCATS DSHEA and TCM libraries (AID 1794840).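 Also: HepG2 cells exposed to substances for about 24 h; 0% is about no effect.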 The settings on record: ATP content luminescence; series mostly up to 27.3 µM. In a few lines: (§3)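 Cytotoxicity was assessed in HepG2 cells plated at 1,000 cells/well and exposed for about 24 hours to a concentration series. Protease activity and ATP content were measured sequentially in each well.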

Experiment [12] can be described thus: HepG2 viability counterscreen (readout 1: protease activity) against the NCATS DSHEA and TCM libraries (AID 1794841).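 Also: cells exposed to compounds for about 24 h before the protease read; 0% is about no effect.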 The settings on record: qHTS concentration series; series mostly up to 27.3 µM. In a few lines: as §3
Experiment [13] addresses Cytochrome P450 2C19 (Homo sapiens) (UniProt P33261). As to the kind of experiment: qHTS for inhibitors of CYP2C19 against the NCATS DSHEA and TCM libraries (AID 1919974).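 Also: luminescence from luciferin released by CYP2C19 oxidation of a pro-luciferin substrate.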 Also: potency is read from the fitted curve at half-maximal effect. Conditions: CYP2C19 enzyme inhibition, luminescence qHTS; series mostly up to 34.1 µM. In a few lines: (§4)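 Light output from converted D-luciferin reports remaining CYP activity. Compounds preincubate with enzyme and substrate for 15 min; NADPH regeneration (1x final) runs the reaction for 30-45 min.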

Experiment [14] is described as follows: Dual reporter qHTS for agonist of Pregnane X Receptor (hPXR) against the NCATS DSHEA and TCM libraries: Fluorescence readout (AID 1920058). Also: 0% is about no effect. The settings on record: PXR dual reporter cells; series mostly up to 40 µM. In a few lines: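 Measures viability of the PXR reporter HepG2 line by protease-substrate fluorescence (405/540 nm), taken 1 h after CellTiter-Fluor addition. Substances are tested as concentration series over a ~24 h exposure, with rifampicin as agonist control.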

Experiment [15] concerns the target Nuclear receptor subfamily 1 group I member 3 (Homo sapiens) (UniProt Q14994). Put plainly: Primary qHTS for agonist of constitutive androstane receptor (CAR) against the NCATS DSHEA and TCM libraries (AID 1794839).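 Also: HepG2 cells expressing human CAR with a CYP2B6 reporter plus PK11195 antagonist; luciferase reporter luminescence read with ONE-Glo; 0% is about no effect.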 The settings on record: CAR agonist reporter cells, qHTS luminescence, CAR antagonist co-added at 0.75 µM; series mostly up to 40 µM. The essentials: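 Cells stably carrying hCAR and a CYP2B6 reporter (HepG2 background) are seeded and allowed 5 h to adhere. Substances at multiple concentrations are added alongside 0.75 µM PK11195, and luciferase signal is measured after 24 h.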

In experiment [16] the target is Cytochrome P450 3A4 (Homo sapiens) (UniProt P08684). As to the kind of experiment: qHTS for inhibitors of CYP3A4 against the NCATS DSHEA and TCM libraries (AID 1919971).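 Also: % is scaled to controls: 0 for no effect and ±100 for the full control effect; inhibition lowers luminescence from luciferin made by CYP3A4.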 The settings on record: recombinant CYP3A4 enzyme activity, luminescence qHTS; series mostly up to 34.1 µM. In a few lines: as §4
Cytochrome P450 3A4 (Homo sapiens), sequence (P08684 whole entry, looked up): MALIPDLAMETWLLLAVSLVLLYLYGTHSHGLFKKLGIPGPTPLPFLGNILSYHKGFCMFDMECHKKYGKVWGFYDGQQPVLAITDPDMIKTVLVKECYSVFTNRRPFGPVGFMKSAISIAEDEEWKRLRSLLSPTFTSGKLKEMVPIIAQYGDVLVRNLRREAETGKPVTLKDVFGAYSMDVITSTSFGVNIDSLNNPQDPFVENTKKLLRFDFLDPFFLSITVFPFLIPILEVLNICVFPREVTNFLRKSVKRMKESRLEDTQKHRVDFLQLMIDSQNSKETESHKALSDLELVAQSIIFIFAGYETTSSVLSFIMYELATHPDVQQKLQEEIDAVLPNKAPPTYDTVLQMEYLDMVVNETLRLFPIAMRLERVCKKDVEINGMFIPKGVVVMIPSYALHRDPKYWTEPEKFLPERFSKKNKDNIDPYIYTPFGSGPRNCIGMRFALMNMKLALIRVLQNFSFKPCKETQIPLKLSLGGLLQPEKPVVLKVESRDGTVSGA
The target in experiment [17] is Cytochrome P450 1A2 (Homo sapiens) (UniProt P05177). Put plainly: qHTS for inhibitors of CYPIA2 against the NCATS DSHEA and TCM libraries (AID 1919976).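 Also: light from luciferin formed by CYP1A2 from a pro-luciferin substrate; % is scaled to controls: 0 for no effect and ±100 for the full control effect.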 The settings on record: recombinant CYP1A2 enzyme activity, luminescence; series mostly up to 37 µM. In a few lines: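 In this quantitative HTS, inhibition of recombinant human CYP1A2 was measured as loss of luciferin-derived luminescence. Turnover ran 30-45 min at RT after NADPH regeneration solution was added.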
Cytochrome P450 1A2 (Homo sapiens), sequence (P05177 whole entry, looked up): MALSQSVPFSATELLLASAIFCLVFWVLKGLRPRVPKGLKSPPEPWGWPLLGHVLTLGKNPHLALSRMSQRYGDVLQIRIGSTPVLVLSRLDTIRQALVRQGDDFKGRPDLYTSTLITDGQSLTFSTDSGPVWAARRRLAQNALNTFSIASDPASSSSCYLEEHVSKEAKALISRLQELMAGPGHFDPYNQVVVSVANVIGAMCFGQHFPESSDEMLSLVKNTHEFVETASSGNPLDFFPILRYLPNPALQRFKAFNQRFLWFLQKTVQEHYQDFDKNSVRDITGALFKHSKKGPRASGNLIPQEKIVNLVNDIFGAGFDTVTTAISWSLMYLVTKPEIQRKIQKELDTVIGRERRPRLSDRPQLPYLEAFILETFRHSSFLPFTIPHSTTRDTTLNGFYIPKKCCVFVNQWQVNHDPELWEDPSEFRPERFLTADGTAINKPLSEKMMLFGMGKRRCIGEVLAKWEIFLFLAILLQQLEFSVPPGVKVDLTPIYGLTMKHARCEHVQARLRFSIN

The target in experiment [18] is Bile acid receptor (Homo sapiens) (UniProt Q96RI1). Put plainly: qHTS assay for small molecule antagonists of farnesoid X receptor signaling (AID 588526; calls by dose curve; also: % is scaled to controls: 0 for no effect and ±100 for the full control effect). The settings on record: HEK293T FXR-UAS-bla, beta-lactamase ratio, antagonist mode; series mostly up to 76.7 µM. In a few lines:
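Concentration-response titrations were fitted to the Hill equation for half-maximal inhibition and maximal response, with data normalised to 50 uM chenodeoxycholic acid and DMSO control wells. Cells: FXR-UAS-bla HEK293T, dialyzed FBS.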

Records with an inconclusive call do not appear. The source made the active and inactive calls. Unless noted, calls follow the shape of the dose curve; as a rule, active = well fitted curve in the direction sought with a large enough effect; inconclusive = small, poorly fitted or top-dose-only effect, or another doubt; inactive = no such curve, though single readings can be large; an effect the other way counts as inactive or inconclusive.

Bile acid receptor (Homo sapiens), sequence (Q96RI1 whole entry, looked up): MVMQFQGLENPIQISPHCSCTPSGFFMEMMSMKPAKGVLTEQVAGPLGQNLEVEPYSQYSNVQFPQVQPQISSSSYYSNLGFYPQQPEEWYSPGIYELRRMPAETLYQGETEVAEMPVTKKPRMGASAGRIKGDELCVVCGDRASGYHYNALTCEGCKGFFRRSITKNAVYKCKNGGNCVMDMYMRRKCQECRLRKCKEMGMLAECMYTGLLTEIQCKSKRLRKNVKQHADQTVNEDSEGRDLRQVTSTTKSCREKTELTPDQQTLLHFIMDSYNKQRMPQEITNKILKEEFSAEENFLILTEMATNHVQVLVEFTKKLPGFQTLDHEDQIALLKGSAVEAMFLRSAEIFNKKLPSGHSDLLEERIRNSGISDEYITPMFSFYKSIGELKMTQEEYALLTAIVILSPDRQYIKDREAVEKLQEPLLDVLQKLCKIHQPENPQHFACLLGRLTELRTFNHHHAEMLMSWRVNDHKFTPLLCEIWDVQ
Cytochrome P450 2C19 (Homo sapiens), sequence (P33261 whole entry, looked up): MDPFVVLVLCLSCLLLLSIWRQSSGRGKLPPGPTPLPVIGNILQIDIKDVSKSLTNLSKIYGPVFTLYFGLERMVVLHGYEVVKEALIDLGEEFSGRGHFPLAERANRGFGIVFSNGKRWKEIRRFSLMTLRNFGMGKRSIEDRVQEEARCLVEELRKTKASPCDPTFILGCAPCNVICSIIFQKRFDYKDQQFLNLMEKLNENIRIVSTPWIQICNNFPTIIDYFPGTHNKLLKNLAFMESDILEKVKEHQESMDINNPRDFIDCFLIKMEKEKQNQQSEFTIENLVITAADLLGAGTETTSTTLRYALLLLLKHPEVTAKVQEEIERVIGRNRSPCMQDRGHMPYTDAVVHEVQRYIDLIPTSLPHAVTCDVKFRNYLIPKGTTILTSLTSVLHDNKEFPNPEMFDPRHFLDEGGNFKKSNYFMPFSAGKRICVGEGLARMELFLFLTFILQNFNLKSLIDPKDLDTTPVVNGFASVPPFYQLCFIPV
Nuclear receptor subfamily 1 group I member 3 (Homo sapiens), sequence (Q14994 whole entry, looked up): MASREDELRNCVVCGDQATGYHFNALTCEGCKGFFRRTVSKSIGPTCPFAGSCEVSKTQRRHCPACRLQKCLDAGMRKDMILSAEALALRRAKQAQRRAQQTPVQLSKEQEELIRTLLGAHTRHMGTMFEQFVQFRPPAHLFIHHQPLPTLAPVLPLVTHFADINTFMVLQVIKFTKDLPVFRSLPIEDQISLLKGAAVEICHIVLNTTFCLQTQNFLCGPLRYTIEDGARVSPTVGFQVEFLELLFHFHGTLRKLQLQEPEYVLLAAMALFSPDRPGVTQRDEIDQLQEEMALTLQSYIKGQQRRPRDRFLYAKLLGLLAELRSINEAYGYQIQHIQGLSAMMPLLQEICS

Consider `CCC(C)n1ncn(-c2ccc(N3CCN(c4ccc(OCC5COC(Cn6cncn6)(c6ccc(Cl)cc6Cl)O5)cc4)CC3)cc2)c1=O` (configuration not stated), for which the compound was classed as inactive in [1], in experiment [2] and in experiment [3].

Regarding `O=C(Nc1ccccc1)c1ccccc1O`, in experiment [4], the result was inactive.

`CCCCCCCCCCCCCCCCn1cc[n+](Cc2ccccc2)c1C` gave a parasite growth, % of DMSO control in [5] of 5.58%. The parasite growth remaining, % of DMSO control (lower = more inhibition) in experiment [6] came out at 6.21%. For the same compound, the parasite growth, % of control (lower = inhibition) in [7] amounted to 8.98%. The compound also displayed a growth, % of control in experiment [8] of 5.99%.

Consider `CC(C)CN(C[C@@H](O)[C@H](Cc1ccccc1)NC(=O)O[C@H]1CCOC1)S(=O)(=O)c1ccc(N)cc1`, for which the Potency entry (in experiment [9]; with CP215; with PC26) was “inactive” in each case.

As to `O=c1c(O[C@@H]2O[C@H](CO)[C@H](O)[C@H](O)[C@H]2O)c(-c2ccc(O)c(O)c2)oc2cc(O)cc(O)c12`, the result in experiment [10], in experiment [11], in [12] and in [14] was inactive. In addition, the Potency in experiment [13] was 3.55 µM (active).

Take `CC(C)CN(C[C@@H](OP(=O)(O)O)[C@H](Cc1ccccc1)NC(=O)O[C@@H]1CCOC1)S(=O)(=O)c1ccc(N)cc1`: the Potency result (in experiment [9]; in the experiment with CP215; in the experiment on PC26) was “inactive” throughout.

For `CC(C)=CCC[C@](C)(OC1OC(COC2OCC(O)C(O)C2O)C(O)C(O)C1O)[C@H]1CC[C@]2(C)[C@@H]1[C@H](O)C[C@@H]1[C@@]3(C)CC[C@H](OC4OC(CO)C(O)C(O)C4OC4OC(CO)C(O)C(O)C4O)C(C)(C)[C@@H]3CC[C@]12C` (some centres not stated), the Potency result in [15], in [16], in experiment [13] and in [17] was “inactive” throughout. Besides, in experiment [11], the result was inactive.

For `O=C(/C=C/c1ccc(O)c(O)c1)O[C@@H](C(=O)O)[C@@H](OC(=O)/C=C/c1ccc(O)c(O)c1)C(=O)O`, the outcome in experiment [18] was inactive.

Take `O=C(O)CCCCCCCCC(=O)O`: the outcome in experiment [18] was inactive.

In the case of `O=C(/C=C/c1ccc(O)c(O)c1)O[C@H]1[C@H](O)C[C@](O)(C(=O)O)C[C@H]1OC(=O)/C=C/c1ccc(O)c(O)c1`, the result in experiment [10], in [12] and in experiment [14] was inactive. In addition, the Potency result in experiment [15], in [16] and in experiment [17] was “inactive” each time.

For the origin of these results see PubChem BioAssay (NCATS).
